# From PubChem BioAssay
# EBV LMP1 NFkB: EBV LMP1-driven NF-kappaB luciferase reporter inhibitors, primary screen, cell-based, luminescence, single point. LMP1-induced NF-kappaB luciferase reporter cells. inhibition, % at 12.5 µM. 0.69% of 350,000 active. AID 504558, 2011; in the data active = inhibition above about 41%; inconclusive = no clear call, values can overlap the other calls;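 also: 0% = neutral control wells and 100% = reference inhibitor control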
# TROY signal inh: inhibitors of TROY-driven NF-kB signaling, primary screen, Q293 LMP1-TROYcd cells, NF-kB luciferase, uHTS; Q293 LMP1-TROYcd NF-kB luciferase reporter, 4 h; AID 1347056, 2019; 0.98% of 360,000 active; inhibition, % at 10 µM;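 active = compounds whose plate-normalised and pattern-corrected inhibition of the luciferase reporter signal at the single screening dose is 50% or more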
# EWS-Fli inh: EWS/Fli-driven NR0B1 reporter inhibitors, primary screen, A673 cells, NR0B1 luciferase, luminescence, MLPCN library. viability-normalised. inhibition, % at 12.6 µM. 0.67% of 350,000 active;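 active = mean inhibition of at least 50% after viability correction, with every replicate also passing that limit; inconclusive = mean reaches 50% but only one of two replicates passes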;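 also: firefly luciferase signal divided by Alamar Blue viability fluorescence both relative to DMSO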
# LGR2 antag: inhibitors of bursicon-induced LGR2 CRE-luciferase signal, primary screen, cell-based, HEK293, CRE-luciferase reporter, bursicon stimulation. bursicon-stimulated, 4 h. inhibition, % at 9.99 µM. 0.35% of 380,000 active. AID 720647, 2013;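 active = drop in luminescence signal, shown as inhibition above about 50% in the replicate tests, limit read from the data, passing the limit was not always enough; inconclusive = probably only some replicates passing the limit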;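 also: agonist challenge used bursicon conditioned medium at about half maximal strength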
# TWEAK Fn14 block: inhibitors of TWEAK-Fn14 signaling, primary screen, luciferase reporter cells, uHTS. inhibition, % at 10 µM. TWEAK-stimulated Fn14 reporter cells, luciferase luminescence, 8 h. 2% of 360,000 active; in the data active = inhibition above about 50%
# Numbers without * were called inactive; ? = inconclusive; nt = no result shown. Only some compounds are listed: those with a hit (about 2.5% of all), similar ones and a draw of the others.
SMILES,EBV LMP1 NFkB,TROY signal inh,EWS-Fli inh,LGR2 antag,TWEAK Fn14 block
CN1C(=O)N(C)c2ccc(C=O)c3cccc1c23,86*,6,13,12,-25
C=CCn1c(SCc2csc(C)n2)nc2sc3c(c2c1=O)CCCC3,44*,22,nt,nt,10
O=C(COC(=O)C1=COCCO1)Nc1ccccc1Oc1ccccc1,8,11,nt,nt,64*
COc1ccc(S(=O)(=O)N2CCCC(C(=O)NCC3CCCO3)C2)cc1C (configuration not stated),-1,-7,nt,7,93*
C[C@H](CO)N1C[C@H](C)[C@@H](CN(C)Cc2ccc(Cl)c(Cl)c2)Oc2ccc(NS(=O)(=O)c3cn(C)cn3)cc2CC1=O,nt,nt,13,5,nt
CSc1c(C#N)c(N)nc2sc(C(=O)c3ccccc3)c(N)c12,5,6,22,-18,-5
COc1ccc2c3c(n(C)c2c1)[C@@H](CO)N(Cc1ccc2c(c1)OCO2)CC31CN(C(=O)c2ccc3c(c2)OCO3)C1,nt,nt,17,12,nt
CO[C@H]1CN(C)C(=O)c2ccc(NC(=O)Nc3ccc(Cl)cc3)cc2OC[C@@H](C)N(C(=O)Nc2c(C)noc2C)C[C@@H]1C,nt,nt,8,8,nt
C[C@@H]1CN([C@H](C)CO)C(=O)c2cc(-c3ccccc3F)cnc2O[C@@H]1CN(C)Cc1cccc(C(=O)O)c1,nt,nt,-8,-1,nt
CCOc1cc(N(CC)CC)ccc1/C=C(/C#N)c1nc2ccccc2[nH]1,-34,60*,nt,nt,69*
COc1cc(-c2cnc3c(NC=O)cc(-c4ccc(N5CCN(C)CC5)cc4)cn23)cc(OC)c1OC,nt,44,-27,-21,-3
Cc1ccc(Nc2cc(C)nn2-c2nc(C)cc(=O)[nH]2)cc1,-45,84*,nt,nt,108*
Cc1csc(=NC(=O)c2ccccc2)n1C,-12,-32,nt,nt,2
CC(C)(C)C(=O)NC(c1ccccc1)c1c(O)ccc2ccccc12 (configuration not stated),-14,16,4,9,16
CC(=O)c1cccc(NC(=O)CSc2nc(C3CC3)nc3ccccc23)c1,7,40,16,14,58*
COc1ccccc1-c1c(C#N)c(N)nc2c1CCc1ccccc1-2,-1,54*,nt,21,73*
CCC(C)c1ccc(NC(=O)COC(=O)CCNC(=O)c2ccco2)cc1 (configuration not stated),4,11,-15,-17,-11
COCCNC(=O)C(=O)NCC1OCCN1C(=O)c1ccc(Cl)cc1 (configuration not stated),80*,-5,-10,nt,10
O=C(Cc1ccccn1)NCC[C@H]1CC[C@@H](NS(=O)(=O)c2ccccc2)[C@H](CO)O1,nt,nt,3,-3,nt
COc1cc(OC)c2c(-c3cccc(-c4ccc(CO)cc4)c3)cc(=O)oc2c1,10,41,nt,nt,75*
Cc1ccnc(NC(=O)COc2ccccc2[N+](=O)[O-])c1,14,7,-78,-5,51*
CO[C@H](CN(C)C(=O)c1ccccc1F)[C@H](C)CN([C@H](C)CO)S(=O)(=O)c1ccc(C)cc1,nt,nt,8,-31,nt
COc1cccc(/C=C/C(=O)OCC(=O)c2ccc(C)c(C)c2)c1OC,2,6,5,-12,-21
Cc1ccc(OCC(=O)N2CCN(c3nnc(-c4ccc(C)cc4)c4ccccc34)CC2)cc1,20,59*,nt,nt,51*
O=C(N[C@@H]1CC[C@H](CC(=O)N2CCOCC2)O[C@H]1CO)c1cccc(F)c1,nt,nt,-1,4,nt
SMILES,EBV LMP1 NFkB,TROY signal inh,EWS-Fli inh,LGR2 antag,TWEAK Fn14 block
COC(=O)COc1ccc(S(=O)(=O)Nc2ccc3c(c2)OCCO3)cc1Cl,6,31,-7,-1,3
C[C@@H]1CN([C@@H](C)CO)C(=O)c2cc(NC(=O)CCC(F)(F)F)ccc2O[C@@H](C)CCCCO[C@H]1CN(C)C(=O)Cc1ccccc1,nt,nt,9,18,nt
O=C(N/N=C/c1cn(-c2cccs2)nc1-c1ccccc1)c1ccccc1O,11,62*,nt,74*,91*
Cc1ccccc1CN1[C@@H](CC(C)C)COc2cc(Br)ccc2S1(=O)=O,nt,nt,4,2,nt
COCCNc1nc(NCc2ccccc2)nc2ccsc12,nt,39,-4,-10,24
CCn1nc(C(=O)Nc2nc(-c3ccccn3)cs2)c2ccccc2c1=O,42*,-7,3,-27,3
CC(NC(=O)/C(C#N)=C/c1ccc([N+](=O)[O-])o1)c1ccccc1 (configuration not stated),-6,5,69*,-11,5
O=S(=O)(/N=C/c1ccccc1O)c1cccs1,-1,-11,nt,nt,7
Cc1ccc(C(=O)c2ccc(C)cc2)cc1,-6,-65,-55,-41,-13
CC1(C)CC(=O)c2cc(C(=O)NCc3ccco3)c(=O)n(-c3ccccc3)c2C1,12,nt,nt,nt,83*
CCOC(=O)c1c(C)[nH]c(C(=O)OCCOc2ccc(Cl)cc2)c1C,1,-3,-6,-11,-12
O=C(NCCCNC(=O)c1ccco1)c1ccc(Cl)cc1,-1,61*,-38,13,70*
C[C@@H]1CCCCO[C@@H](CN(C)S(=O)(=O)c2cn(C)cn2)[C@H](C)CN([C@@H](C)CO)C(=O)c2cc(NS(=O)(=O)c3cn(C)cn3)ccc2O1,nt,nt,-17,1,nt
CO[C@H]1CN(C)C(=O)c2cc(NC(=O)NC3CCCCC3)ccc2OC[C@@H](C)N(CCc2ccccc2)C[C@@H]1C,nt,nt,8,9,nt
CCCn1nc([N+](=O)[O-])c(C(C#N)c2nc3ccccc3o2)c(Cl)c1=O (configuration not stated),3,57*,nt,17,-44
C#CCOCCOCCOCCNc1nc(N2CCN(C(=O)CCCCCCCCCCNC(=O)[C@H](CCCCN)n3cc(C[C@@H](C)CC)nn3)CC2)nc(N2CCN(C(=O)CCCCCCCCCCNC(=O)[C@@H]([C@H](C)O)n3cc(C)nn3)CC2)n1,-35,90*,nt,nt,106*
Cc1cccc(N2CCN(C(=O)c3c(-c4ccccc4Cl)noc3C)CC2)c1C,12,35,53*,9,-1
